Experimental data taken from PubChem BioAssay (NCI).
About 79,000 compounds went through this panel and 15% of them were active in at least one assay; those are over-represented in the sample as a whole. Active and inactive are the calls of the source. Cut-off read from the data, not from the text of the source: active = growth inhibition above about 70%; inactive = the rest.

Assays:
[1] = NCI Yeast Anticancer Drug Screen. Data for the rad52 strain (AID 147);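 note: 0% = growth of vehicle-treated control cultures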; conditions: S. cerevisiae rad52 mutant growth inhibition, hits give high values
Outline: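 Measured: yeast growth inhibition. System: strain with a defined DNA damage repair alteration. Reference: vehicle-treated control cultures.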

[2] = NCI Yeast Anticancer Drug Screen. Data for the wt1 strain (AID 149);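 note: 0% = growth of vehicle-treated wt1 cultures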; conditions: S. cerevisiae wt1 strain (SPY 50644) growth inhibition, hits give high values
Outline: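 wt1 strain grown with compound or vehicle; inhibition taken from the growth difference.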

[3] = NCI Yeast Anticancer Drug Screen. Data for the rad50EPP+ strain (AID 151);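 note: 0% = growth of vehicle-treated control cultures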; conditions: S. cerevisiae rad50 mutant strain, hits give high values
Outline: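 One strain with a rad50 alteration (rad50EPP+) was compound-treated, its growth then compared to that of vehicle controls.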

[4] = NCI Yeast Anticancer Drug Screen. Data for the mgt1 strain (AID 153); conditions: S. cerevisiae mgt1 mutant growth inhibition, hits give high values
Outline: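 After exposure of the mgt1 yeast mutant to compound, growth was measured and reported as inhibition compared with vehicle controls.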

[5] = NCI Yeast Anticancer Drug Screen. Data for the rad50 strain (AID 155);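 note: 0% = growth of vehicle-only cultures of the same strain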; conditions: S. cerevisiae rad50 strain growth inhibition, hits give high values
Outline: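 DNA repair mutant yeast, compound exposure, growth read-out; inhibition is taken relative to vehicle.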

[6] = NCI Yeast Anticancer Drug Screen. Data for the mec2-1 strain (AID 157); conditions: S. cerevisiae mec2-1 strain, hits give high values
Outline: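 Test agents were screened against the mec2-1 yeast strain, with defined DNA repair or cell cycle alteration. Growth was scored as inhibition against vehicle-only controls.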

[7] = NCI Yeast Anticancer Drug Screen. Data for the rad14 strain (AID 159);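 note: 0% = growth of vehicle-treated control cultures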; conditions: S. cerevisiae rad14 strain growth inhibition, hits give high values
Outline: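 DNA repair-defective yeast, compound-exposed; % growth inhibition derived by comparison with vehicle-treated controls.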

[8] = NCI Yeast Anticancer Drug Screen. Data for the sgs1 mgt1 strain (AID 161);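 note: 0% = growth of cultures given vehicle only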; conditions: S. cerevisiae sgs1 mgt1 strain, hits give high values
Outline: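 Mutant yeast exposed to compound; growth scored against vehicle-only wells.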

[9] = NCI Yeast Anticancer Drug Screen. Data for the cln2 rad14 strain (AID 165);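 note: 0% = growth equal to vehicle treated cultures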; conditions: S. cerevisiae cln2 rad14 strain, hits give high values
Outline: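 Growth of compound-exposed yeast (cln2 rad14 genotype) measured and expressed as inhibition relative to vehicle.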

[10] = NCI Yeast Anticancer Drug Screen. Data for the bub3 strain (AID 167); conditions: S. cerevisiae bub3 mutant strain, hits give high values
Outline: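 In this screen, a yeast mutant lacking normal mitotic checkpoint function is challenged with compound. Relative growth versus vehicle gives the inhibition value.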

[11] = NCI Yeast Anticancer Drug Screen. Data for the wt2 strain (AID 169);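 note: 0% = growth of vehicle-treated yeast cultures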; conditions: S. cerevisiae wt2 strain growth inhibition, hits give high values
Outline: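 Genetically defined yeast strains from a DNA-repair/cell-cycle panel were used. Compound-exposed yeast growth was measured, and the inhibition was calculated relative to vehicle treatment.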

[12] = NCI Yeast Anticancer Drug Screen. Data for the mlh1 strain (AID 171);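 note: 0% = growth of vehicle-treated control cultures of the same strain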; conditions: S. cerevisiae mlh1 strain growth inhibition, hits give high values
Outline: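 Here the genetically defined yeast mutant is grown with each compound, and the extent to which its growth falls below that of vehicle-exposed cells is reported.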

[13] = NCI Yeast Anticancer Drug Screen. Data for the sgs1 strain (AID 173);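 note: 0% = growth of vehicle-only control cultures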; conditions: S. cerevisiae sgs1 mutant, hits give high values
Outline: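 Relative growth inhibition, referenced to vehicle, was determined in a yeast strain with a defined alteration affecting DNA damage repair or cell cycle control after compound exposure.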

[14] = NCI Yeast Anticancer Drug Screen. Data for the mlh1 rad18 strain (AID 175); conditions: S. cerevisiae mlh1 rad18 strain growth inhibition, hits give high values
Outline: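 In this whole-cell yeast screen, a strain with altered DNA damage repair is challenged with compound, and its growth is measured against matched vehicle-treated controls.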

[15] = NCI Yeast Anticancer Drug Screen. Data for the rad18 strain (AID 177); conditions: S. cerevisiae rad18 mutant growth inhibition, hits give high values
Outline: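 Screen uses a yeast strain with a defined lesion in DNA damage repair; compound effect is read as loss of growth compared to untreated vehicle cultures.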

[16] = at 5.0 µM (retest, dose inferred, filed as 0.5)
[17] = at 50.0 µM (retest, dose inferred, filed as 5.0)

Measured: growth inhibition

CSc1nc(=S)[nH]c2c1c(C)nn2-c1ccccc1
inactive: [1]; at 1.2 µM 11% | [1]; at 3.7 µM 18% | [1]; at 11.0 µM 12% | [1]; at 33.0 µM 11% | [1]; at 100.0 µM 41% | [2]; at 1.2 µM 11% | [2]; at 3.7 µM -2% | [2]; at 11.0 µM -1% | [2]; at 33.0 µM -4% | [2]; at 100.0 µM 1% | [3]; at 1.2 µM -17% | [3]; at 3.7 µM -16% | [3]; at 11.0 µM -24% | [3]; at 33.0 µM -10% | [3]; at 100.0 µM 14% | [4]; at 1.2 µM -19% | [4]; at 3.7 µM -15% | [4]; at 11.0 µM -3% | [4]; at 33.0 µM 7% | [4]; at 100.0 µM 35% | [5]; at 1.2 µM 12% | [5]; at 3.7 µM -1% | [5]; [16] 39% | [5]; at 11.0 µM 11% | [5]; at 33.0 µM 11% | [5]; at 50.0 µM 50.8% | [5]; at 100.0 µM 11% | [6]; at 1.2 µM 3% | [6]; at 3.7 µM -6% | [6]; [16] 16% | [6]; at 11.0 µM 1% | [6]; at 33.0 µM -1% | [6]; at 50.0 µM 45.8% | [6]; at 100.0 µM 3% | [7]; at 1.2 µM 9% | [7]; at 3.7 µM 18% | [7]; at 11.0 µM 28% | [7]; at 33.0 µM 23% | [7]; at 100.0 µM 34% | [8]; [16] 42% | [9]; [16] 3% | [9]; [17] 62% | [9]; at 50.0 µM 33.8% | [10]; at 1.2 µM -16% | [10]; at 3.7 µM -6% | [10]; [16] 39% | [10]; at 11.0 µM -15% | [10]; at 33.0 µM -17% | [10]; at 50.0 µM 64% | [10]; at 100.0 µM -14% | [11]; at 1.2 µM -14% | [11]; at 3.7 µM 3% | [11]; at 11.0 µM 5% | [11]; at 33.0 µM 12% | [11]; at 100.0 µM 27% | [12]; at 1.2 µM 11% | [12]; at 3.7 µM 9% | [12]; at 11.0 µM 32% | [12]; at 33.0 µM 21% | [12]; at 100.0 µM 41% | [13]; at 1.2 µM 7% | [13]; at 3.7 µM -1% | [13]; at 11.0 µM 9% | [13]; at 33.0 µM 16% | [13]; at 100.0 µM 39% | [14]; [16] 26% | [14]; at 50.0 µM 52.1% | [15]; at 1.2 µM 10% | [15]; at 3.7 µM -10% | [15]; at 11.0 µM 4% | [15]; at 33.0 µM -5% | [15]; at 100.0 µM 36%
active: [5]; [17] 91% | [6]; [17] 97% | [8]; [17] 98% | [8]; at 50.0 µM 72.1% | [10]; [17] 97% | [14]; [17] 84%

CC(C)(Br)C(=O)/C=C/c1ccc(Cl)c(Cl)c1
inactive: [1]; at 1.2 µM 2% | [1]; at 3.7 µM 3% | [1]; at 11.0 µM -1% | [1]; at 33.0 µM 2% | [1]; at 100.0 µM -4% | [2]; at 1.2 µM -2% | [2]; at 3.7 µM -1% | [2]; at 11.0 µM -3% | [2]; at 33.0 µM 0% | [2]; at 100.0 µM 1% | [3]; at 1.2 µM 4% | [3]; at 3.7 µM 3% | [3]; at 11.0 µM 3% | [3]; at 33.0 µM 3% | [3]; at 100.0 µM 3% | [4]; at 1.2 µM -4% | [4]; at 3.7 µM 0% | [4]; at 11.0 µM -1% | [4]; at 33.0 µM 0% | [4]; at 100.0 µM 0% | [5]; at 1.2 µM 4% | [5]; at 3.7 µM 3% | [5]; [16] 17% | [5]; at 11.0 µM 1% | [5]; at 33.0 µM 4% | [5]; [17] 64% | [5]; at 100.0 µM 4% | [6]; at 1.2 µM -1% | [6]; at 3.7 µM 1% | [6]; [16] 16% | [6]; at 11.0 µM -1% | [6]; at 33.0 µM 1% | [6]; [17] 49% | [6]; at 50.0 µM 48.2% | [6]; at 100.0 µM -1% | [7]; at 1.2 µM 4% | [7]; at 3.7 µM 2% | [7]; at 11.0 µM 1% | [7]; at 33.0 µM 2% | [7]; at 100.0 µM 3% | [8]; [16] 33% | [9]; [16] 7% | [9]; [17] 28% | [9]; at 50.0 µM 52% | [10]; at 1.2 µM -2% | [10]; at 3.7 µM -3% | [10]; [16] 7% | [10]; at 11.0 µM -2% | [10]; at 33.0 µM -1% | [10]; [17] 56% | [10]; at 100.0 µM -2% | [11]; at 1.2 µM -5% | [11]; at 3.7 µM -10% | [11]; at 11.0 µM -12% | [11]; at 33.0 µM -10% | [11]; at 100.0 µM -8% | [12]; at 1.2 µM -2% | [12]; at 3.7 µM -1% | [12]; at 11.0 µM -2% | [12]; at 33.0 µM 1% | [12]; at 100.0 µM 3% | [13]; at 1.2 µM -1% | [13]; at 3.7 µM -3% | [13]; at 11.0 µM 12% | [13]; at 33.0 µM 7% | [13]; at 100.0 µM 17% | [14]; [16] 27% | [15]; at 1.2 µM 3% | [15]; at 3.7 µM 6% | [15]; at 11.0 µM 3% | [15]; at 33.0 µM 7% | [15]; at 100.0 µM 50%
active: [5]; at 50.0 µM 87.4% | [8]; [17] 77% | [8]; at 50.0 µM 85.8% | [10]; at 50.0 µM 78.9% | [14]; [17] 78% | [14]; at 50.0 µM 82.8%
